# Tests used:
# Conditions in all cases: concentration: 1 μM, replicates: in singlicate; n = 1
# [1] = tested on: BLK
# [2] = tested on: BMPR1A
# [3] = tested on: BMPR1B
# [4] = tested on: BMPR2
# [5] = tested on: BMX
# [6] = tested on: BRAF
# [7] = tested on: T1, BRK
# T1 construct: gene PTK6
# [8] = tested on: BRSK1
# [9] = tested on: BRSK2
# [10] = tested on: BTK
# [11] = tested on: BUB1
# [12] = tested on: CAMK1B
# [13] = tested on: CAMK1D
# [14] = tested on: CAMK1G
# [15] = tested on: CAMK1
# [16] = tested on: CAMK2A
# [17] = tested on: CAMK2B
# [18] = tested on: CAMK2D
# [19] = tested on: CAMK2G
# [20] = tested on: CAMK4
# 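Also: KINOMEscan kinase panel screen.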
smiles,measurement,setting,value
[2H]C([2H])(c1cccc(C(F)(F)F)c1C)n1ccn2c(=O)nc(N3CCOCC3)cc12 [GSK2336394],%Inh,[1],25%
same,%Inh,[2],1%
same,%Inh,[3],0%
same,%Inh,[4],0%
same,%Inh,[5],9%
same,%Inh,[6],44%
same,%Inh,[7],18%
same,%Inh,[8],7%
same,%Inh,[9],0%
same,%Inh,[10],0%
same,%Inh,[11],52%
same,%Inh,[12],26%
same,%Inh,[13],0%
same,%Inh,[14],0%
same,%Inh,[15],0%
same,%Inh,[16],0%
same,%Inh,[17],0%
same,%Inh,[18],7%
same,%Inh,[19],3%
same,%Inh,[20],16%
CCc1nc(-c2cccc(C)c2)c(-c2ccnc(NCc3ccccc3)c2)s1,%Inh,[1],0%
same,%Inh,[2],0%
same,%Inh,[3],0%
same,%Inh,[4],9%
same,%Inh,[5],0%
same,%Inh,[6],38%
same,%Inh,[7],0%
same,%Inh,[8],2%
same,%Inh,[9],0%
same,%Inh,[10],0%
same,%Inh,[11],18%
same,%Inh,[12],0%
same,%Inh,[13],6%
same,%Inh,[14],9%
same,%Inh,[15],40%
same,%Inh,[16],11%
same,%Inh,[17],0%
same,%Inh,[18],0%
same,%Inh,[19],10%
same,%Inh,[20],0%
N#Cc1c(N2CCOCC2)sc(-c2ccn[nH]2)c1-c1ccc(Cl)cc1,%Inh,[1],0%
same,%Inh,[2],21%
same,%Inh,[3],0%
same,%Inh,[4],17%
same,%Inh,[5],14%
same,%Inh,[6],0%
same,%Inh,[7],8%
same,%Inh,[8],0%
same,%Inh,[9],18%
same,%Inh,[10],8%
same,%Inh,[11],13%
same,%Inh,[12],12%
same,%Inh,[13],19%
same,%Inh,[14],72%
same,%Inh,[15],24%
same,%Inh,[16],0%
same,%Inh,[17],0%
same,%Inh,[18],47%
same,%Inh,[19],0%
same,%Inh,[20],4%
O=c1cc(N2CCOCC2)nc2n(Cc3cccc(F)c3)ccn12 [GSK2297430],%Inh,[1],32%
same,%Inh,[2],0%
same,%Inh,[3],0%
same,%Inh,[4],0%
same,%Inh,[5],12%
same,%Inh,[6],6%
same,%Inh,[7],23%
same,%Inh,[8],0%
same,%Inh,[9],0%
same,%Inh,[10],0%
same,%Inh,[11],0%
same,%Inh,[12],4%
same,%Inh,[13],15%
same,%Inh,[14],0%
same,%Inh,[15],4%
same,%Inh,[16],0%
same,%Inh,[17],0%
same,%Inh,[18],0%
same,%Inh,[19],13%
same,%Inh,[20],11%
Nc1nccc(-c2c(-c3ccc(F)cc3)ncn2C2CCN(CC(F)(F)F)CC2)n1 [SB-236560],%Inh,[1],0%
same,%Inh,[2],0%
same,%Inh,[3],0%
same,%Inh,[4],45%
same,%Inh,[5],0%
same,%Inh,[6],0%
same,%Inh,[7],0%
same,%Inh,[8],40%
same,%Inh,[9],0%
same,%Inh,[10],37%
same,%Inh,[11],49%
same,%Inh,[12],80%
same,%Inh,[13],0%
same,%Inh,[14],2%
same,%Inh,[15],0%
same,%Inh,[16],0%
same,%Inh,[17],0%
same,%Inh,[18],0%
same,%Inh,[19],93.3%
same,%Inh,[20],11%
Nc1nc(-c2ccc3c(N)n[nH]c3c2)cc(N2CCCC2)n1 [GSK2227430],%Inh,[1],7%
same,%Inh,[2],0%
same,%Inh,[3],0%
same,%Inh,[4],0%
same,%Inh,[5],1%
same,%Inh,[6],0%
same,%Inh,[7],20%
same,%Inh,[8],0%
same,%Inh,[9],0%
same,%Inh,[10],0%
same,%Inh,[11],30%
same,%Inh,[12],3%
same,%Inh,[13],20%
same,%Inh,[14],0%
same,%Inh,[15],25%
same,%Inh,[16],0%
same,%Inh,[17],0%
same,%Inh,[18],0%
same,%Inh,[19],21%
same,%Inh,[20],0%
Cn1ccc2ncnc(Oc3ccc(NC(=O)Nc4ccncc4)c(Cl)c3)c21,%Inh,[1],0%
same,%Inh,[2],1%
same,%Inh,[3],0%
same,%Inh,[4],20%
same,%Inh,[5],0%
same,%Inh,[6],0%
same,%Inh,[7],0%
same,%Inh,[8],0%
same,%Inh,[9],0%
same,%Inh,[10],0%
same,%Inh,[11],11%
same,%Inh,[12],0%
same,%Inh,[13],0%
same,%Inh,[14],0%
same,%Inh,[15],0%
same,%Inh,[16],0%
same,%Inh,[17],0%
same,%Inh,[18],0%
same,%Inh,[19],0%
same,%Inh,[20],7%
Cn1cc(-c2ccc3c(c2)CCN3C(=O)Cc2ccccc2Cl)c2c(N)ncnc21 [GSK2608885],%Inh,[1],99.2%
same,%Inh,[2],10%
same,%Inh,[3],0%
same,%Inh,[4],0%
same,%Inh,[5],93.2%
same,%Inh,[6],90.5%
same,%Inh,[7],95.3%
same,%Inh,[8],0%
same,%Inh,[9],6%
same,%Inh,[10],95.6%
same,%Inh,[11],25%
same,%Inh,[12],33%
same,%Inh,[13],22%
same,%Inh,[14],13%
same,%Inh,[15],44%
same,%Inh,[16],0%
same,%Inh,[17],0%
same,%Inh,[18],17%
same,%Inh,[19],34%
same,%Inh,[20],0%
NS(=O)(=O)CCc1cccc(Nc2nccc(-c3c(-c4cccc(NC(=O)c5c(F)cccc5F)c4)nn4ccccc34)n2)c1 [GSK336735],%Inh,[1],99.7%
same,%Inh,[2],0%
same,%Inh,[3],0%
same,%Inh,[4],0%
same,%Inh,[5],94.6%
same,%Inh,[6],89%
same,%Inh,[7],96%
same,%Inh,[8],8%
same,%Inh,[9],20%
same,%Inh,[10],94.6%
same,%Inh,[11],77%
same,%Inh,[12],0%
same,%Inh,[13],29%
same,%Inh,[14],0%
same,%Inh,[15],53%
same,%Inh,[16],0%
same,%Inh,[17],0%
same,%Inh,[18],4%
same,%Inh,[19],14%
same,%Inh,[20],0%
CSc1ccc(-c2cc3ncnc(SCC(=O)O)c3s2)cc1,%Inh,[1],10%
same,%Inh,[2],0%
same,%Inh,[3],0%
same,%Inh,[4],0%
same,%Inh,[5],0%
same,%Inh,[6],0%
same,%Inh,[7],4%
same,%Inh,[8],6%
same,%Inh,[9],10%
same,%Inh,[10],0%
same,%Inh,[11],24%
same,%Inh,[12],0%
same,%Inh,[13],0%
same,%Inh,[14],0%
same,%Inh,[15],0%
same,%Inh,[16],0%
same,%Inh,[17],0%
same,%Inh,[18],0%
same,%Inh,[19],0%
same,%Inh,[20],3%

# Reference: article PMC5540273 (PLoS ONE, 2017)
